From PubChem BioAssay (EPA / NIEHS) come the findings set out here.

Assay [1] in a line: ATG_CRE_CIS: Attagene CIS-FACTORIAL HepG2 Assay for human cAMP Responsive Element (CRE) binding protein 3 (AID 2282926). To be noted: HepG2 CRE cis-reporter, Attagene multiplexed mRNA; actives raise or lower the signal. In outline: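 Assay format: transient reporter transfection of HepG2, 24 h treatment, total RNA isolation with DNase I step. Reporter abundance read by fluorescence after PCR and capillary separation; DMSO-normalised gain or loss fitting.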

In assay [2] the target is CCAAT/enhancer-binding protein beta (Homo sapiens) (UniProt P17676). Kind of assay: ATG_C_EBP_CIS: Attagene CIS-FACTORIAL HepG2 Assay for human CCAAT/Enhancer Binding Protein (C/EBP) beta (AID 2282927). To be noted: HepG2 Attagene cis-factorial transcription factor reporter; actives raise or lower the signal. In outline: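 Endogenous C/EBPb-driven reporter transcripts measured in transfected human HepG2 cells at 24 h via RT-PCR and capillary electrophoresis of labelled fragments. Activity fitted in both directions relative to DMSO baseline.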
Chain of CCAAT/enhancer-binding protein beta (Homo sapiens) (P17676 whole entry, looked up, the tested form may be a part): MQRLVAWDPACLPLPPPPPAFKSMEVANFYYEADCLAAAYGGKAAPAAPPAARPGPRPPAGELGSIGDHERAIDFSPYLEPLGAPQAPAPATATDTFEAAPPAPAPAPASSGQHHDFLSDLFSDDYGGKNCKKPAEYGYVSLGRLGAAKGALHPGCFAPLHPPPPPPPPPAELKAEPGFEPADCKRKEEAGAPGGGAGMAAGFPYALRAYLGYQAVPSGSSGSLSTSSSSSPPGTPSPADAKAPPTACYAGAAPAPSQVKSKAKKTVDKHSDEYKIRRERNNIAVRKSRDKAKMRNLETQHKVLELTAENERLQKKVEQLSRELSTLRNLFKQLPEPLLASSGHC

The nature of assay [3]: ATG_CMV_CIS: Attagene CIS-FACTORIAL HepG2 Assay for human CMV (Internal Marker) (AID 2282928).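 Further: endpoint acts as a background internal control marker rather than a target.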 To be noted: HepG2 CMV promoter reporter, transcription factor profiling; actives raise or lower the signal. An outline of the steps: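 24 h chemical treatment, HepG2 with transient multi-reporter transfection; RNA → oligo(dT) RT → PCR → 6-FAM extension → HpaI digest → CE fluorescence. Bidirectional fit, DMSO negative control.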

A short description of assay [4]: ATG_DR4_LXR_CIS: Attagene CIS-FACTORIAL HepG2 Assay for human Liver X Receptor (LXR), DR4 submotif (AID 2282929). To be noted: HepG2 Attagene DR4 cis-reporter, mRNA transcription; actives raise or lower the signal. An outline of the steps: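 HepG2 cells transiently transfected with cis-promoter-driven multiplexed reporter units (DR4 element) were dosed for 24 h. Reporter mRNA was quantified by RT-PCR, fluorescent primer extension, HpaI digestion and capillary electrophoresis; bidirectional fitting versus DMSO baseline.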

Assay [5] is described as follows: ATG_AP_1_CIS: Attagene CIS-FACTORIAL HepG2 Assay for human Activator Protein 1 (AP-1) (AID 2282931). As to conditions: HepG2 Attagene cis-factorial AP-1 reporter mRNA; actives raise or lower the signal. In outline:
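HepG2 cells transiently transfected with cis-element-driven multiplex reporter units; 24 h compound exposure. Reporter mRNA quantified by RT-PCR, FAM-labelled fragments resolved by capillary electrophoresis; bidirectional fit versus DMSO baseline.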

Assay [6] in a line: ATG_BRE_CIS: Attagene CIS-FACTORIAL HepG2 Assay for human Bone Morphogenetic Protein (BMP) Response Element (BRE) (AID 2282933). To be noted: HepG2 BMP response element reporter, Attagene transcription factor profiling; actives raise or lower the signal. In outline: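 Read-out: reporter mRNA induction quantified by RT-PCR and capillary electrophoresis after 24 h chemical exposure of transfected HepG2 cells. Endogenous factor activity on the BMP response element; gain or loss fitted against DMSO baseline.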

For assay [7], the target named is Transcription factor E2F1 (Homo sapiens) (UniProt Q01094). Briefly: ATG_E2F_CIS: Attagene CIS-FACTORIAL HepG2 Assay for human E2F Transcription Factor 1 (AID 2282935). To be noted: HepG2 Attagene cis-reporter, E2F reporter RNA transcripts; actives raise or lower the signal. An outline of the steps:
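Fluorescent RT-PCR products, digested with HpaI for 2 h at 37 C, are separated by capillary electrophoresis. Source RNA comes from transfected HepG2 cultures treated for 24 h.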

Assay [8] is described as follows: ATG_E_Box_CIS: Attagene CIS-FACTORIAL HepG2 Assay for human Enhancer Box (E-box) (AID 2282936). To be noted: HepG2 E-box cis-reporter transcription, actives raise or lower the signal. An outline of the steps: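 Fluorescent reporter fragments separated by capillary electrophoresis gave the signal; mRNA came from HepG2 cells transfected with cis-element reporters and treated 24 h. Curves fitted bidirectionally relative to DMSO controls.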

Assay [9] is described as follows: ATG_M_61_CIS: Attagene CIS-FACTORIAL HepG2 Assay for M61 Transcription Factor (Internal Marker) (AID 2282937). As to conditions: HepG2 Attagene CIS-FACTORIAL M61 internal marker reporter; actives raise or lower the signal. In outline: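 HepG2 cells transiently transfected with cis-element-driven multiple reporter transcription units, dosed for 24 h. Reporter mRNA measured by RT-PCR, 6-FAM primer-extension labelling, HpaI digestion and capillary electrophoresis; bidirectional fit versus DMSO baseline.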

Assay [10] in a line: ATG_EGR_CIS: Attagene CIS-FACTORIAL HepG2 Assay for human Early Growth Response 1 (EGR1) (AID 2282938). To be noted: HepG2 Attagene CIS-FACTORIAL EGR reporter mRNA; actives raise or lower the signal. In outline: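 HepG2 cells transiently transfected with cis-promoter-driven multiplexed reporter transcription units; reporter mRNA measured 24 h after compound dosing by RT-PCR, 6-FAM primer extension, HpaI digestion and capillary electrophoresis. Bidirectional fit versus DMSO baseline.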

A short description of assay [11]: ATG_M_19_CIS: Attagene CIS-FACTORIAL HepG2 Assay for M19 Transcription Factor (Internal Marker) (AID 2282939). To be noted: HepG2 Attagene CIS-FACTORIAL M19 internal marker reporter; actives raise or lower the signal. In outline:
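Readout: fluorescent reporter-transcript fragments by capillary electrophoresis after RT-PCR. Human HepG2 liver cells carried transfected MRTU constructs reporting endogenous transcription-factor activity; exposure 24 h. Gain or loss of signal fitted relative to DMSO.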

Assay [12] in a line: ATG_ERE_CIS: Attagene CIS-FACTORIAL HepG2 Assay for Estrogen Response Element (ERE) (AID 2282940). To be noted: HepG2 ERE cis-reporter, Attagene RNA transcript; actives raise or lower the signal. An outline of the steps: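 Readout: reporter mRNA induction by RT-PCR, FAM-labelled primer extension, HpaI digestion and capillary electrophoresis, 24 h after dosing transfected HepG2 cells. Endogenous transcription factors act on cis-element-regulated reporters. Gain or loss fitted against DMSO.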

The target in assay [13] is Hepatocyte nuclear factor 3-beta (Homo sapiens) (UniProt Q9Y261). Kind of assay: ATG_FoxA2_CIS: Attagene CIS-FACTORIAL HepG2 Assay for human Forkhead box A2 (FOXA2) (AID 2282942). As to conditions: HepG2 cis-reporter transcription factor activity, 24 h; actives raise or lower the signal. An outline of the steps: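 HepG2 cells transiently transfected with multiple cis-regulated reporter transcription units, dosed for 24 h. Reporter mRNA measured by RT-PCR, 6-FAM labelling, HpaI digestion and capillary electrophoresis; bidirectional fitting against DMSO baseline.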
Chain of Hepatocyte nuclear factor 3-beta (Homo sapiens) (Q9Y261 whole entry, looked up): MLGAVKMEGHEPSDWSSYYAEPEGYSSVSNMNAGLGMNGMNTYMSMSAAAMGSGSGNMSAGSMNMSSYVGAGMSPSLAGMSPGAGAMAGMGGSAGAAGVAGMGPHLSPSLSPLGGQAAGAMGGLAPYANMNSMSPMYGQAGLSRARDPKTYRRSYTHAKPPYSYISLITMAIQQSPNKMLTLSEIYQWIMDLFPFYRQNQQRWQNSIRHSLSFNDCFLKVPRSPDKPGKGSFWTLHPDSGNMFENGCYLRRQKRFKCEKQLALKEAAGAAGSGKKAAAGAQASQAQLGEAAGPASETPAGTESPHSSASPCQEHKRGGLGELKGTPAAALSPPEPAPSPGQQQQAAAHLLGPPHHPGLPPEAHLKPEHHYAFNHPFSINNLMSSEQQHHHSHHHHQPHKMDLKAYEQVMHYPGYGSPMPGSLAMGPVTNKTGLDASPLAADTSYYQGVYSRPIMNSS

Assay [14] is described as follows: ATG_GATA_CIS: Attagene CIS-FACTORIAL HepG2 Assay for human GATA Binding Protein (AID 2282944). To be noted: HepG2 GATA cis-element reporter, Attagene multiplex mRNA; actives raise or lower the signal. In outline:
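Read-out: fluorescent reporter mRNA fragments resolved by capillary electrophoresis after RT-PCR. Human liver HepG2 cells carried transiently transfected cis-regulated reporter constructs; chemicals incubated 24 h; gain or loss of signal fitted relative to DMSO.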

Assay [15] is described as follows: ATG_GLI_CIS: Attagene CIS-FACTORIAL HepG2 Assay for human Zinc Finger Protein GLI1 (AID 2282945). To be noted: HepG2, Attagene cis-factorial reporter mRNA, GLI element; actives raise or lower the signal. An outline of the steps:
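Bidirectional curve fits relative to DMSO, using reporter mRNA levels from RT-PCR plus capillary electrophoresis. Cells were HepG2 transiently carrying cis-regulated reporter constructs, harvested 24 h after dosing.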

The nature of assay [16]: ATG_AP_2_CIS: Attagene CIS-FACTORIAL HepG2 Assay for human Activator Protein 2 (AP-2) (AID 2282932). As to conditions: HepG2 AP-2 cis-reporter, Attagene transcription factor profiling; actives raise or lower the signal. An outline of the steps:
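Transiently transfected HepG2 cells are exposed to chemical for 24 h. Reporter transcripts are then measured as fluorescence following RT-PCR and capillary separation, and gain- or loss-of-signal is fitted relative to DMSO.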

Assay [17] can be described thus: ATG_Ets_CIS: Attagene CIS-FACTORIAL HepG2 Assay for human Erythroblast Transformation Specific (ETS) (AID 2282941). As to conditions: HepG2 ETS cis-reporter transcription, actives raise or lower the signal. An outline of the steps:
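Cis-regulated reporter mRNA induction in HepG2 (transient transfection), 24 h exposure, RT-PCR plus capillary electrophoresis detection; DMSO serves as negative control and baseline.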

The nature of assay [18]: ATG_FoxO_CIS: Attagene CIS-FACTORIAL HepG2 Assay for human Forkhead box O (FoxO) (AID 2282943). To be noted: HepG2 Attagene cis-reporter, FoxO element, mRNA; actives raise or lower the signal. In outline: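 Endogenous transcription factor activity read from multiplexed cis-promoter reporter transcripts in transiently transfected HepG2, 24 h after dosing. Reporter RNA measured via RT-PCR plus capillary electrophoresis of FAM-labeled products; gain or loss relative to DMSO.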

In assay [19] the target is Aryl hydrocarbon receptor (Homo sapiens) (UniProt P35869). Kind of assay: ATG_Ahr_CIS: Attagene CIS-FACTORIAL HepG2 Assay for human Aryl Hydrocarbon Receptor (Ahr) (AID 2282930). To be noted: HepG2 AhR cis-factorial reporter transcription; actives raise or lower the signal. In outline: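 Reporter mRNA levels, quantified by RT-PCR and fluorescent capillary electrophoresis, reflect endogenous AhR transcriptional activity in HepG2 cells carrying transfected cis-promoter reporter constructs. Readout at 24 h post-dose; gain or loss fitted against DMSO baseline.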
Chain of Aryl hydrocarbon receptor (Homo sapiens) (P35869 whole entry, looked up): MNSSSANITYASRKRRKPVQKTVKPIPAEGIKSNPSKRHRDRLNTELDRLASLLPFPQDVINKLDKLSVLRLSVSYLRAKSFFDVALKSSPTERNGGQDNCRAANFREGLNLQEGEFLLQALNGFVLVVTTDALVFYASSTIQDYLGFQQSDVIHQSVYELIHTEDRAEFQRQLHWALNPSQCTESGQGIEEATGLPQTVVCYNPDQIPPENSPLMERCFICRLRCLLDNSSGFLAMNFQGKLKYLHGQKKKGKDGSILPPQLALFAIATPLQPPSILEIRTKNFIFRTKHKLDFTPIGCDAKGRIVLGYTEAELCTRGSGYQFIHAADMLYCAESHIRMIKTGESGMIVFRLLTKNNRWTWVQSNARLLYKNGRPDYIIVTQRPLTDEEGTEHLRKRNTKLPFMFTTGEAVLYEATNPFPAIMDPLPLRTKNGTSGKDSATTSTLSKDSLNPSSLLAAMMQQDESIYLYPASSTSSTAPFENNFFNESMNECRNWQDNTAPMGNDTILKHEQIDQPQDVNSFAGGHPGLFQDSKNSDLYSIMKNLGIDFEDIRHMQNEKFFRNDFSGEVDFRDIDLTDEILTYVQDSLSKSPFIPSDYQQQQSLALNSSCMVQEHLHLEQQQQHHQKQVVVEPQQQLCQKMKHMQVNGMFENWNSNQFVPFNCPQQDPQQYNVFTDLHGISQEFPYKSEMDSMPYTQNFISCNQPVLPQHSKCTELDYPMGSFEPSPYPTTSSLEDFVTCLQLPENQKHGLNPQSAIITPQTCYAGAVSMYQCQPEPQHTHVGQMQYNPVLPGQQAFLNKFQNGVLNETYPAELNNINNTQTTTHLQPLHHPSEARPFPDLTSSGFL

Assay [20] addresses Retinoic acid receptor alpha (Homo sapiens) (UniProt P10276). Briefly: ATG_DR5_RAR_CIS: Attagene CIS-FACTORIAL HepG2 Assay for human Retinoic Acid Receptor Alpha (RARE), DR5 submotif (AID 2282934).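 On AC50: reporter responds to endogenous RAR alpha beta and gamma in HepG2 not RARA alone.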 To be noted: HepG2 Attagene cis-factorial RARE DR5 reporter, mRNA; actives raise or lower the signal. An outline of the steps:
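Reporter transcripts from a DR5-regulated unit, measured via RT-PCR plus capillary electrophoresis, reflect endogenous RAR activity in transiently transfected human HepG2 liver cells. Exposure lasted 24 h; gain or loss of signal scored against DMSO.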

The source made the active and inactive calls. How the source made its calls: active means hit-call score of the fitted dose curve at least 0.9, where 1 is the maximum; inactive means score below 0.9.

Chain of Transcription factor E2F1 (Homo sapiens) (Q01094 whole entry, looked up): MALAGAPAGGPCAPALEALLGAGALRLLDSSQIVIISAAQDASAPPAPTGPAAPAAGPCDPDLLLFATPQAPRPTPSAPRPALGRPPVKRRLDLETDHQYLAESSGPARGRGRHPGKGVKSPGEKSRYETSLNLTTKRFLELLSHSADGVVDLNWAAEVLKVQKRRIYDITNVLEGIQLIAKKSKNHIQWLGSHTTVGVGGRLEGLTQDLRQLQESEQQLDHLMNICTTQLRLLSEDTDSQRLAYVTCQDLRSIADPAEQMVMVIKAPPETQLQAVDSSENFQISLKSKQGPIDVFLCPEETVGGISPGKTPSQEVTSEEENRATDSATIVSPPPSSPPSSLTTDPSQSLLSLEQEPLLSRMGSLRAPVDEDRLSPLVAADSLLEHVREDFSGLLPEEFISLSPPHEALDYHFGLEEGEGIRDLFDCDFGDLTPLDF
Chain of Retinoic acid receptor alpha (Homo sapiens) (P10276 whole entry, looked up): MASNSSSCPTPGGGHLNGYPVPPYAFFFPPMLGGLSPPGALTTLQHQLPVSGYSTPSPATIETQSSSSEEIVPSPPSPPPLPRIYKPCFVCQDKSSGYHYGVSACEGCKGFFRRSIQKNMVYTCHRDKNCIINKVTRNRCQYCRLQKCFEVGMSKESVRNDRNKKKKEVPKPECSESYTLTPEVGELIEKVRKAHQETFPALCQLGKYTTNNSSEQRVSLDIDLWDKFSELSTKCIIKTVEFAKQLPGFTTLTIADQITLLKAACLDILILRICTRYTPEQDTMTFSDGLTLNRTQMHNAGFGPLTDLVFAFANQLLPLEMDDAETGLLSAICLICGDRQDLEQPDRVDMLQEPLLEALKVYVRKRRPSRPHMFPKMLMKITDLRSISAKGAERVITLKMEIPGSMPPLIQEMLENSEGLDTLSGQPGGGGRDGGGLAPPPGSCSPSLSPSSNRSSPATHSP

For the molecule `CC(=O)CC(N)=O`, the molecule was called inactive in assay [1], in assay [2], in assay [3], in [4], in assay [5] and in [6]. Besides, the outcome in assay [7], in assay [8], in [9], in assay [10], in assay [11] and in [12] was inactive. Besides, the outcome in [13], in [14] and in assay [15] was inactive.

Regarding `O=C(C=Cc1ccccc1)OCc1ccccc1`, the call in assay [1], in assay [2], in assay [3], in assay [4], in assay [5] and in assay [16] was inactive. Besides, the molecule was called inactive in assay [6], in [7], in assay [8], in assay [9], in assay [10] and in assay [11]. Further, the outcome in assay [12], in assay [17], in assay [13], in [18] and in assay [15] was inactive.

For `CC(=O)OCc1ccco1`, the molecule was called inactive in assay [1], in assay [2], in assay [3], in [19], in [5] and in assay [6]. Moreover, the result in assay [20], in [7], in [8], in assay [9], in assay [10] and in assay [11] was inactive. The molecule was called inactive in [12], in [17], in assay [13], in assay [18], in assay [14] and in [15].

One may read the AC50 as the concentration giving half of the maximal activity seen. For `CCCCCCCCCCC=CC#N`, the outcome in assay [1], in [2], in assay [6], in assay [20], in assay [7] and in assay [8] was inactive. Also, the outcome in assay [9], in assay [10], in assay [11], in assay [12], in [17] and in assay [13] was inactive. The molecule was called inactive in [18], in assay [14] and in [15]. In addition, the AC50 in assay [3] is 100 µM (active); in [4], 100 µM (active); in assay [5] it was 111 µM (active).

As to `OC1CCCCCCCCCCC1`, the molecule was called inactive in assay [1], in assay [2], in assay [19], in [5], in assay [16] and in assay [6]. Besides, the molecule was called inactive in assay [20], in [7], in assay [8], in [9], in [11] and in [17]. Moreover, the molecule was called inactive in assay [13], in assay [18], in [14] and in assay [15]. The half-maximal activity concentration (AC50) was 75.4 µM (active) in assay [3] and 26.4 µM (active) in assay [12].

As to `CCCCCCOc1cc(C)c(O)c(C)c1C`, the molecule was classed as inactive in [1], in assay [2], in assay [3], in assay [4], in [5] and in assay [16]. The result in assay [6], in [7], in assay [8], in assay [9], in assay [10] and in assay [11] was inactive. Moreover, the result in [12], in assay [17], in assay [13], in assay [14] and in assay [15] was inactive.

Take `CCCCCCCC/C=C\CCCCCCCC(=O)OCCO`: the half-maximal activity concentration (AC50) in assay [1] was 50 µM (active); in assay [2], 69 µM (active); in assay [5], 50 µM (active); in [20] it was 59.4 µM (active). For the same molecule, the call in [3], in assay [19], in assay [16], in [6], in assay [7] and in assay [8] was inactive. In addition, the call in assay [9], in assay [10], in assay [11], in assay [12], in [17] and in assay [13] was inactive. In addition, the result in [18], in assay [14] and in assay [15] was inactive.
